We go through 16 compounds from PubChem BioAssay (Tox21).

Assay [1] has as its target Thyrotropin receptor (Homo sapiens) (UniProt P16473). Nature of the assay: qHTS assay to identify small molecule agonists of the thyroid stimulating hormone receptor (TSHR) signaling pathway (AID 1224843; calls by dose curve; note: nearly all actives have a fitted effect of over 45% in size). As to conditions: TSHR-HEK293 cells, cAMP HTRF, agonist mode, 30 min; series mostly up to 92.4 µM. In outline: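 Cell line HEK293 with TSHR; density 800/well. Exposure 30 min RT. Readout HTRF cAMP (cAMP-d2/anti-cAMP-cryptate), 1 h RT before reading.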
For orientation: In qHTS, concentration-response curves come from the screen itself.

Assay [2] is described as follows: qHTS assay to identify small molecule agonists of the hypoxia (HIF-1) signaling pathway - cell viability counter screen (AID 1224844; calls by dose curve; note: nearly all actives have a fitted effect of over 50% in size). As to conditions: HRE-bla ME-180 viability, CellTiter-Glo luminescence, 17 h; series mostly up to 76.8 µM. Summed up:
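Tox21 10K compounds were added to HRE-bla ME-180 cells (0.5% dialyzed FBS) and incubated 17 hrs at 37C; ATP-based CellTiter-Glo luminescence then reported cell viability in the same wells.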

Assay [3] can be described thus: qHTS assay to identify small molecule agonists of H2AX (AID 1224845; active = well fitted activation curve with a large enough effect in the signal ratio in the repeat runs, not every such curve was filed as active; the % refers to the signal ratio). To be noted: CHO-K1 phospho-H2AX Ser139 HTRF, 3 h; series mostly up to 154 µM. Summed up: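 Wild-type CHO-K1 cells plated overnight, then exposed 3 hr at 37C to compounds at 15 concentrations (0.76% DMSO). Lysed, then HTRF anti-pH2AX(S139)-cryptate/anti-H2AX-d2 detection after 24 hr at room temperature; emissions 665 and 620 nm.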

Assay [4] is described as follows: qHTS assay to identify small molecule agonists of the hypoxia (HIF-1) signaling pathway (AID 1224846; active = well fitted activation curve with a large enough effect in the signal ratio in the repeat runs, not every such curve was filed as active; the % refers to the signal ratio). To be noted: HRE-bla ME-180 cells, beta-lactamase ratio, 17 h; series mostly up to 76.8 µM. In outline:
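Steps: seed ME-180 HRE-bla cells (2,000/well, 0.5% dialyzed FBS); incubate 5 hrs at 37C; pin-transfer compounds or DMSO; incubate 17 hrs; add LiveBLAzer B/G substrate CCF4-AM; measure reporter activation by FRET.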

Assay [5] is described as follows: qHTS assay to identify small molecule antagonists of the estrogen related receptor (ERR) signaling pathway from Tox21 library (AID 1224848). Note: nearly all actives have a fitted effect of over 50% in size. Note: potency is the fitted concentration of half-maximal effect. As to conditions: ERR reporter cell line, luciferase antagonist mode, 18 h; series mostly up to 92.4 µM. Summed up: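 Screening used an ERR reporter line supplied by NTP, exposed for 18 h at 37 C to library compounds delivered in DMSO. Signal was luciferase luminescence developed with ONE-Glo at room temperature for 30 min.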

The nature of assay [6]: qHTS RealTime-Glo MT Cell Viability Assay in HepG2 cells - 24 hour (AID 1224867). Note: nearly all actives have a fitted effect of over 50% in size. As to conditions: RealTime-Glo luminescence; series mostly up to 76.8 µM. Summed up: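 HepG2 cells (600/well) were dispensed with RealTime-Glo reagents, incubated 5 h at 37 °C, then treated with compounds in DMSO for up to 40 h. Nonlytic NanoLuc luminescence reflecting viable cells was read at each stated time point.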

Assay [7] can be described thus: qHTS RealTime-Glo MT Cell Viability Assay in HEK293 cells - 32 hour (AID 1224868). Note: top concentration of the series differs between compounds; nearly all actives have a fitted effect of over 50% in size. To be noted: RealTime-Glo luminescence; series mostly up to 76.8 µM. Summed up:
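HEK293 cells seeded with NanoLuc/prosubstrate reagent, rested 5 h at 37 C, then dosed and kept at 37 C up to 40 h. Nonlytic real-time luminescence from viable cells read at 0, 8, 16, 24, 32 and 40 h.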

Assay [8] is described as follows: A CellTox Green Cytotoxicity Assay to monitor cytotoxicity in HEK293 cells - 0 hour (AID 1224869). Note: nearly all actives have a fitted effect of over 50% in size. As to conditions: CellTox Green fluorescence; series mostly up to 76.8 µM. Summed up: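 Cytotoxicity was tracked continuously in HEK293 cells by a DNA-binding dye excluded from viable cells. Compounds were transferred in DMSO 5 h after seeding; fluorescence was recorded at intervals up to 40 h.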

Assay [9] in a line: qHTS assay to identify small molecule agonists of H2AX - cell viability counter screen (AID 1224847; calls by dose curve; note: top concentration of the series differs between compounds; nearly all actives have a fitted effect of over 30% in size). To be noted: CHO-K1 viability, CellTiter-Glo luminescence, 3 h; series mostly up to 154 µM. In outline:
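We seed wild-type CHO-K1 cells overnight, treat them for 3 hr at 37C with compounds in 15-concentration series, and quantify remaining viability by CellTiter-Glo luminescence.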

Assay [10] can be described thus: qHTS assay to identify small molecule agonists of the estrogen related receptor (ERR) signaling pathway from Tox21 library (AID 1224849; calls by dose curve; note: nearly all actives have a fitted effect of over 15% in size). As to conditions: ERR reporter cell line, ONE-Glo luciferase, 18 h; at 92.4 µM (top of the series) unless noted. Summed up: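 Agonist signal is luciferase luminescence from an ERR reporter cell line treated 18 h at 37 C with DMSO-dissolved compounds, read 30 min after ONE-Glo addition at room temperature.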

Unmarked numbers belong to inactive results. Results filed as inconclusive are left out. Activity calls are given as the source filed them. Unless noted, calls come from the whole dose curve; as a rule, active = well fitted curve in the direction sought with a large enough effect in the repeat runs; inconclusive = weak or mixed curves; inactive = no such curve, though single readings can be large; an effect the other way counts as inactive or inconclusive.
% is set by controls: 0 for no effect and ±100 for the full control effect.

Sequence of Thyrotropin receptor (Homo sapiens) (P16473 whole entry, looked up): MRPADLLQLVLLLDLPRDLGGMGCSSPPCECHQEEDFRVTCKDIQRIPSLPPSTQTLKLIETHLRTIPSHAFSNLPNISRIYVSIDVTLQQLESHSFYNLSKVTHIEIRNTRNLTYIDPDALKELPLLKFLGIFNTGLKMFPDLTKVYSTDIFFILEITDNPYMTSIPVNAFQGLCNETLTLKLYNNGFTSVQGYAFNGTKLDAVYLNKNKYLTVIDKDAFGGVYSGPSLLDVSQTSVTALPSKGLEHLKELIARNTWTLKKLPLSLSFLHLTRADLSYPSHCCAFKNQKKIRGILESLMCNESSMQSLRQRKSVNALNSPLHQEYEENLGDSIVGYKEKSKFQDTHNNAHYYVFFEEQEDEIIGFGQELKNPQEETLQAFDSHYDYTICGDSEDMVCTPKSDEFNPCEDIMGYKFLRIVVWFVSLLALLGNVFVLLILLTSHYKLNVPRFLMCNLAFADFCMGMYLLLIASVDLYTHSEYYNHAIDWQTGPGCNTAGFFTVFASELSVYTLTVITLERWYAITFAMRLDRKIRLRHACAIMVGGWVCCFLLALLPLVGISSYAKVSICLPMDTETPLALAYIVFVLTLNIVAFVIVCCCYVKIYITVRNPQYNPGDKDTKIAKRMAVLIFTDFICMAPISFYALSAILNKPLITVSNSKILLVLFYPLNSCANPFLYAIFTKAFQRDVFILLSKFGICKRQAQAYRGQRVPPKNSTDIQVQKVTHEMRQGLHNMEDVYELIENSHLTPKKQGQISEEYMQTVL

With `C=C(C)C1CC=C(C)C(O)C1` (stereo not drawn), the result in assay [1], in [3], in assay [4] and in assay [6] was inactive. For the same compound, the Potency result in [2], in [5], in assay [7] and in assay [8] was “inactive” throughout.

On to `Cn1cnc2c(=O)[nH]c(N)nc21`, for which the outcome in assay [1], in assay [3], in assay [4] and in assay [6] was inactive. In addition, the Potency entry in assay [2], in assay [7] and in [8] was “inactive” throughout.

On to `C#CC(O)C(CC)CCCC` (stereo not drawn), for which the call in assay [1], in assay [3] and in assay [6] was inactive. Also, the Potency result in assay [2], in assay [9] and in [7] was “inactive” throughout.

In the case of `NC(N)=NS(=O)(=O)c1ccc(N)cc1`, the compound was called inactive in [1], in assay [3] and in [6]. Besides, the Potency result in assay [2], in [9] and in [7] was “inactive” throughout.

For `CCC(=O)c1cccc(Cl)c1`, the result in assay [1], in assay [3] and in assay [6] was inactive. Moreover, the Potency entry in assay [2], in assay [9] and in assay [7] was “inactive” throughout.

Consider `CC(=O)c1ccc(C)cc1`, for which the call in [1], in [3], in [4] and in assay [6] was inactive. Moreover, the Potency entry in assay [2], in assay [7] and in assay [8] was “inactive” each time.

Take `O=S(=O)(O)c1ccccc1O`: the compound was called inactive in [1], in [3], in [4] and in assay [6]. The Potency entry in assay [2], in assay [5] and in [7] was “inactive” in each case.

On to `CC(C)CCCCCCN`, for which the compound was called inactive in assay [1], in [3], in [4] and in assay [6]. Further, the Potency result in [2], in [7] and in assay [8] was “inactive” each time.

`Cc1onc(-c2ccccc2)c1-c1ccc(S(N)(=O)=O)cc1`: the outcome in assay [1], in assay [3], in assay [4] and in [6] was inactive. In addition, the Potency entry in [2] and in [8] was “inactive” throughout. Further, in assay [5], the Potency is 13.3 µM (active). The activity change, positive = activation in [10] is -32.6% [at 42.5 µM].

Turning to `O=C(O)c1ccccc1S`, the call in [1] and in [6] was inactive. Besides, the Potency entry in [2], in [9] and in assay [7] was “inactive” in each case.

`Cn1ccc2cc3c(cc21)CCN3C(=O)Nc1cccnc1`: the activation in assay [1] was 14.6% [at 19 µM]. Further, the activity change, negative = cytotoxicity in assay [2] is -7.99% [at 15.8 µM]; in assay [9] it was 1.26% [at 31.6 µM]; in assay [6] it was -2.41% [at 15.8 µM]. Besides, in [7], the activity change, negative = cytotoxic is -7.77% [at 15.8 µM]. For the same compound, the cytotoxicity in assay [8] was -3.51% [at 15.8 µM].

As to `CO[Si](OC)(OC)OC`, the call in [1] and in assay [6] was inactive. Besides, the Potency result in [2], in assay [9] and in [8] was “inactive” each time.

For the compound `C=CCOCC(O)CS(=O)(=O)O` (stereo not drawn), the compound was called inactive in [1] and in assay [6]. The Potency result in assay [2], in assay [9], in assay [7] and in [8] was “inactive” each time.

Turning to `CC1=CCC2C(C1)C2(C)C` (stereo not drawn), the Potency result in assay [2], in assay [9] and in [7] was “inactive” each time. In addition, the call in assay [3], in [4] and in assay [6] was inactive.

For the compound `CCCC(C)C(=O)O` (stereo not drawn), the compound was called inactive in assay [1], in assay [4] and in assay [6]. For the same compound, the Potency entry in assay [9], in [7] and in [8] was “inactive” throughout. For the same compound, the Potency in [5] is 52.3 µM (active).

Regarding `NS(=O)(=O)c1cc(C2(O)NC(=O)c3ccccc32)ccc1Cl` (stereo not drawn), the call in assay [1] and in assay [6] was inactive. The Potency entry in assay [2], in assay [9], in assay [7] and in assay [8] was “inactive” throughout.
